Beta apoptosis – blocks beta cell apoptosis | INS-1E cytokine-induced death, ATP luminescence, 48 h; percent of positive-control rescue, neutral wells zero | 0.8% of 300,000 active | protection from apoptosis, % (concentration not given with the values) | AID 435005;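 active means Every replicate reaches about 75%, or at least half do and their mean reaches it too, limit read from the data; inconclusive means At least half of replicates reach the limit but their mean does not; inactive means Under half of replicates reach the limit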;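 further: 0% = cytokine-treated negative control wells and 100% = positive control rescue; higher means more ATP so stronger rescue from cytokine killing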
NR3A LBD binder – modulates the human NR3A ligand-binding domain | NR3A LBD differential scanning fluorimetry, Tm shift; 0% = protein alone, 100% = glycine-bound protein | 2.5% of 340,000 active | AID 1259313 | Tm shift relative to glycine control, % at 25 µM;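 active means melting temperature shift of at least 10% of the positive control shift, at one fixed dose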
Mdm2 MdmX PPI – human Mdm2/MdmX binding inhibition | O15151+Q00987 | SaOS-2 split-luciferase Mdm2/MdmX complementation, luminescence | inhibition, % at 8 µM | 3% of 330,000 active;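 active means inhibition of at least 50% at 8 µM in the primary screen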
Target sequence (O15151 whole entry, looked up): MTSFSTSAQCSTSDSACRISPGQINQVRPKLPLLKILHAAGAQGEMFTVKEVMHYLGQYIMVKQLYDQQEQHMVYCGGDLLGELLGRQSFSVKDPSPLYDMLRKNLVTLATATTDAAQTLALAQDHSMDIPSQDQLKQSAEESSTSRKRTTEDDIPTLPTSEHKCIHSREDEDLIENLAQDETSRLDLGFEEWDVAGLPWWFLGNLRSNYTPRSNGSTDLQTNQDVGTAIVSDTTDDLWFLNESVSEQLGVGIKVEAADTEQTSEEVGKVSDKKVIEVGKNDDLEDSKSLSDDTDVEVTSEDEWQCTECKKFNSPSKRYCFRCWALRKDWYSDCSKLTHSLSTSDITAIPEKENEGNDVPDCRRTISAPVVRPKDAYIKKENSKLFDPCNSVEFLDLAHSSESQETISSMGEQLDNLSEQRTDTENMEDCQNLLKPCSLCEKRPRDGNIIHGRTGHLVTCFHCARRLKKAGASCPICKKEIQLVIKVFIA
Target sequence (Q00987 whole entry, looked up): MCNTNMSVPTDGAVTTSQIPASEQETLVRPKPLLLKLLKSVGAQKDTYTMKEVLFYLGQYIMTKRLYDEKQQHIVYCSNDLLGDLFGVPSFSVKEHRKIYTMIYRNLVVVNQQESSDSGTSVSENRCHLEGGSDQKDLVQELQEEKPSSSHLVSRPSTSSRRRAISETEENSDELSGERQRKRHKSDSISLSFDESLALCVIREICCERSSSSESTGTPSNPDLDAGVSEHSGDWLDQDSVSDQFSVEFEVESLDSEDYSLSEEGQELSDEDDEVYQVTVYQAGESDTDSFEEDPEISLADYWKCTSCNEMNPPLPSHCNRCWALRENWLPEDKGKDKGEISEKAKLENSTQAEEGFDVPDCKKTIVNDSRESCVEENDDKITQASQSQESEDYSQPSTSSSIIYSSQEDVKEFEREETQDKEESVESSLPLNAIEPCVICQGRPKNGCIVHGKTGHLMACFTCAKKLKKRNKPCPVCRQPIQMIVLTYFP
CSC inhib – blocks cancer stem cells; cancer stem cell-like cells viability, luminescence; inhibition, % at 7.5 µM; 1.1% of 300,000 active; AID 2717; in the data active means inhibition above about 75%; inconclusive means no clear call, values can overlap the other calls; tested in HMLE shEcad cells
SKKanGAS inh – inhibitors of SKKanGAS S. pyogenes growth in kanamycin (SK-promoter or general growth effect). BacTiter-Glo, 6 h. inhibition, % at 7.5 µM. 1.3% of 300,000 active;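 active means mean replicate score, as percent of positive control median, at least 50; inconclusive means mean below 50 but one replicate at or above 50; inactive means mean and every replicate below 50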;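 further: strain carries kanamycin resistance gene driven by streptokinase promoter and grows in 40 µg/ml kanamycin; loss of luminescence reflects streptokinase promoter inhibition or plain growth inhibition; 0% = median of DMSO wells and 100% = positive control at its reference dose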
MPTP block – blocks calcium-induced mitochondrial swelling; isolated mouse mitochondria, Ca2+ swelling absorbance, 30 min; inhibition, % at 10 µM; 1.4% of 360,000 active; AID 602449;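 active means inhibition of 50% or more, scaled per plate between neutral and stimulator controls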;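 further: 0% = DMSO wells given calcium and 100% = 1 mM EGTA wells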
Mdm2 MdmX conf – human Mdm2/MdmX binding inhibition, confirmed; inhibition, % at 8 µM; luminescent assay; shares compounds with Mdm2 MdmX PPI; AID 489028; 55% of 10,000 active; in the data active means inhibition above about 40%
FLuc counter – counter-screen for Mdm2/MdmX inhibitors: full-length luciferase. inhibition, % at 8 µM. SaOS-2 full-length luciferase counterscreen, luminescence. shares compounds with Mdm2 MdmX PPI. 77% of 6,200 active;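 active means mean inhibition at 8 µM reaching about 37%, which flags the compound as non-specific, limit read from the data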;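 further: p53-null SaOS-2 cells with luciferase driven by a doxycycline-inducible promoter; compound on cells about two nights before reading with doxycycline added after day one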
* marks the source's active call; other numbers are inactive results; u = inconclusive; x = no result given; + = active, no number. Hits are enriched below; roughly 6.9% of the tested compounds scored in any of these assays.

SMILES | Beta apoptosis | NR3A LBD binder | Mdm2 MdmX PPI | CSC inhib | SKKanGAS inh | MPTP block | Mdm2 MdmX conf | others
Cc1ccc(NC2=C/C(=N/S(=O)(=O)c3cccs3)c3ccccc3C2=O)cc1 | 103* | -8 | 53* | + | 89* | 10 | 61* | FLuc counter=12
O=c1[nH]c2cc(S(=O)(=O)CCO)ccc2o1 | 2 | 0 | 2 | 8 | 3 | -1 | x
Cc1cccc2c(C(=O)N3CCN(c4ccccc4)CC3)cc(-c3ccncc3)nc12 | 10 | -2 | 57* | 58 | -10 | -2 | 75* | FLuc counter=69*
O=C(CN(C(=O)CNS(=O)(=O)c1ccccc1)c1ccc(F)cc1)NCc1ccco1 | 5 | 1 | 15 | -7 | -4 | -1 | x
CC(=O)Nc1cccc(NC(=O)CSc2nc(C)c(C)c(C)c2C#N)c1 | 1 | -1 | 6 | 3 | 10 | 3 | x
COc1ccc(C(CNCC(O)COc2c(C)ccc(C)c2C)N(C)C)cc1 (stereo not given) | 0 | 0 | 21 | 10 | 27 | 3 | x
COc1ccc2nc(N3C(=O)C(O)=C(C(=O)c4ccco4)C3c3ccc(C)o3)sc2c1 (stereo not given) | x | x | 31 | x | x | 0 | x
O=C(NCc1cccnc1)C1CC(c2ccc(Cl)c(Cl)c2)=NO1 (stereo not given) | 4 | -5 | 29 | 60 | -2 | 4 | x
CC(C)(C)c1ccc(NC(=O)NC2CCCc3ccccc32)cc1 (stereo not given) | 21 | 2 | 70* | 64 | -1 | 26 | 53* | FLuc counter=70*
Cc1cc(NC2CCCC2)n2ncc(-c3ccccc3)c2n1 | 11 | 1 | 84* | 29 | 23 | 0 | 82* | FLuc counter=181*
C=CC[C@]12C=C(OC)C(=O)C(OC)=C1O[C@@H](c1ccc3c(c1)OCO3)[C@H]2C | -3 | 1 | 0 | -11 | 1 | 0 | x
COc1ccccc1N1C(=O)N(CC(=O)C(C)(C)C)c2ccccc2S1(=O)=O | 1 | 1 | 10 | 25 | -1 | 2 | x
Cc1ccccc1NC(=O)c1ccc(N/N=C/c2ccccc2O)c([N+](=O)[O-])c1 | 11 | -2 | 74* | 7 | 3 | 1 | 22 | FLuc counter=62*
CCN1C(=O)/C(=C/c2nc3ccccc3c(=O)n2-c2ccccc2)c2ccccc21 | 23 | -1 | 83* | 22 | 11 | -2 | 49* | FLuc counter=57*
CNC[C@@H]1Oc2ccc(NS(=O)(=O)c3ccc(OC)cc3)cc2CC(=O)N([C@H](C)CO)C[C@@H]1C | -7 | -4 | 17 | -15 | x | 1 | x
CCOC(=O)C1=C(N)Oc2cc(O)ccc2C1c1ccc(Br)cc1 (stereo not given) | -1 | 6 | -18 | 17 | 10 | 1 | x
O=[N+]([O-])c1ccccc1N/N=C/c1ccccc1 | 3 | -2 | -69 | -5 | -7 | 1 | x
Cc1cc(C)cc(N(CCC#N)C(=O)COC(=O)c2ccc(OCc3c(C)noc3C)cc2)c1 | 7 | 1 | 11 | -4 | 1 | 0 | x
COc1ccc(OC)c(C2CC(c3ccccc3)=NN2C(=S)Nc2ccccc2)c1 (stereo not given) | 9 | 4 | 72* | 54 | -4 | 3 | 58* | FLuc counter=63*
CC(C)C(CCNC1CCN(C)CC1)c1ccc(Cl)cc1 (stereo not given) | x | 1 | 77* | x | 3 | 4 | 56* | FLuc counter=54*
CCn1c(=O)c([N+](=O)[O-])c(Cl)c2ccccc21 | 77* | -2 | 99* | u | 12 | 0 | 97* | FLuc counter=55*
CCn1c(SCC(=O)Nc2cc(C)on2)nc2c([nH]c3ccccc32)c1=O | 26 | 0 | 65* | -8 | 0 | 1 | 26
CCOC(=O)NC1CCc2cc(OC)c(OC)c(OC)c2-c2ccc(SC)c(=O)cc21 (stereo not given) | x | -1 | x | x | x | 0 | x
Cc1ccc(C)c(N2CCN(C(=O)c3ccc(Cn4c(=O)[nH]c5ccccc5c4=O)cc3)CC2)c1 | 8 | -5 | 91* | 18 | 45 | 2 | 52* | FLuc counter=47*
Cc1ccc(Cn2nnc3c(=O)n(CC(=O)NCc4ccccc4)cnc32)cc1 | 9 | 4 | 30 | 38 | -15 | 1 | x
SMILES | Beta apoptosis | NR3A LBD binder | Mdm2 MdmX PPI | CSC inhib | SKKanGAS inh | MPTP block | Mdm2 MdmX conf | others
Cc1ccccc1Nc1nc(N)nc(CSc2nc3ccccc3s2)n1 | -1 | -16 | 13 | -3 | 3 | 0 | x
CC(C(=O)N(C)C1CCS(=O)(=O)C1)N1C(=O)/C(=C/c2ccc(F)cc2)SC1=S (stereo not given) | -11 | -2 | 35 | 31 | -4 | 0 | x
CCNC(=O)C1(C)CCCN(C(=O)c2oc3ccccc3c2C)C1 (stereo not given) | x | x | x | x | x | 0 | x
O=[N+]([O-])c1c(Nc2ccc(O)cc2)cc(Cl)c2nonc12 | 100* | -7 | 100* | 91* | -9 | 2 | 100* | FLuc counter=1
CCOC(=O)Cn1c(-c2ccccc2)cc(SC)c(C#N)c1=O | -10 | -2 | 0 | -17 | 4 | 1 | x
CC(C)Cc1nc2oc3c(NCC4CCCO4)ncnc3c2c2c1CCC2 (stereo not given) | x | -3 | 53* | 23 | 0 | 2 | 55* | FLuc counter=75*
CCOC(=O)c1c(CSC(=N)N)n(-c2ccccc2)c2cc(Br)c(OC(C)=O)cc12 | -3 | -4 | 25 | 59 | -17 | -4 | x
COc1ccc(NC(=O)Cc2c(SC)c3ccccc3n2Cc2ccccc2)cc1 | 23 | -6 | 69* | -1 | 2 | 4 | 40 | FLuc counter=90*
CC(C)C[C@@H](CO)N(Cc1ccccc1)S(=O)(=O)N(Cc1ccccc1)[C@H](CO)CC(C)C | 31 | 2 | 81* | 125* | x | 23 | 19
Cc1cc(C)n(-c2ccc(NC(=O)C3CCCCN3C(=O)c3ccoc3)cc2)n1 (stereo not given) | 0 | 4 | 11 | -10 | 1 | -2 | x
CN(Cc1ccccc1)S(=O)(=O)c1ccc(NC(=S)NC(=O)C2CCCC2)cc1 | 7 | -5 | 56* | 66 | 10 | 15 | 58* | FLuc counter=61*
COc1cc(/C=N/NC(=O)c2cc3c(ccc4ccccc43)o2)cc(OC)c1O | 18 | x | 18 | 0 | 6 | 1 | x
Cc1cc(C(=O)CCl)c(C)n1-c1cccc([N+](=O)[O-])c1 | -9 | -3 | 69* | 0 | -4 | 0 | 38 | FLuc counter=60*
C#CCOCCOCCOCCNc1nc(N2CCN(C(=O)CCCCCCCCCCNC(=O)[C@H]([C@@H](C)CC)n3cc(CCCCCN)nn3)CC2)nc(N2CCN(C(=O)CCCCCCCCCCNC(=O)[C@@H]([C@H](C)CC)n3cc(CCCCCN)nn3)CC2)n1 | 115* | x | 100* | 167* | x | x | 63* | FLuc counter=1
CC1CCCCN1CCNC(=O)c1ccc2c(=O)n(Cc3ccc(Cl)cc3)c(=S)[nH]c2c1 (stereo not given) | 5 | -9 | 78* | -12 | 38 | 16 | 32

Bioassay records (PubChem)
